# This excerpt belongs to a sample that is enriched for hits.
# Vaccinia pol inh = vaccinia E9 polymerase processive synthesis inhibitors, primary screen, biochemical, absorbance. Vaccinia virus DNA polymerase (E9) processive complex. in vitro processive DNA synthesis, absorbance read-out; hits give low values. normalized absorbance, % (concentration not given with the values). hit rate 0.94% among 46,000. AID 493162, 2011; in the data active means normalized absorbance mostly below about 85%, no sharp cut-off; inactive means mostly above about 86%
# Active calls of the source: *.
SMILES,Vaccinia pol inh
Cc1nnc(SCc2ccc(F)cc2Cl)c2cc3occc3n12,71.7*
Cc1cccc(C(=O)N2CCCc3ccccc32)c1,93.7
Cc1cccc(Oc2ccc(NC(=O)C3CCC(C)CC3)cc2)c1 (stereo not drawn),99.8
O=C(/C=C/c1ccc(F)cc1)/C=C/c1ccc(F)cc1,100.2
COc1ccc(OCC2c3cc(OC)c(OC)cc3CCN2C(=O)C(C)C)cc1 (stereo not drawn),96.3
CCCCN(C)C(=O)c1cc2c(Cl)nc3ccccc3c2s1,100.6
CN1C2CCC1CC(NC(=O)CSCc1ccc(Cl)cc1)C2 (stereo not drawn),91.4
CCOC(=O)C1CCCN(C(=O)c2cccc(C)c2)C1 (stereo not drawn),99.4
CCC1=C(C(=O)OC)C(c2cc(OC)c(OC)cc2OC)n2ncnc2N1 (stereo not drawn),99.3
CCOC(=O)C1=C(NC(=O)c2ccco2)Oc2ccc3ccccc3c2C1c1ccccc1 (stereo not drawn),99.7
CCOC(=O)CN1C(=O)/C(=C/c2ccccc2)SC1=S,81.5*
FC(F)(F)c1nc2ccccc2n1-c1cc(-c2ccccc2)[nH]n1,95.7
OC(CN1CCNCC1)Cn1c2ccc(Br)cc2c2cc(Br)ccc21 (stereo not drawn),31.4*
CCN1CCN(C(=O)NC(C(=O)NC2C(=O)N3C(C(=O)O)=C(CSc4nnnn4C)CSC23)c2ccc(O)cc2)C(=O)C1=O (stereo not drawn),102.3
OC(CN1CCN(c2cccc(Cl)c2)CC1)Cn1c2ccccc2c2ccccc21 (stereo not drawn),99.8
NC(=O)c1cc[n+](CC2=C(C(=O)O)N3C(=O)C(NC(=O)C(c4ccccc4)S(=O)(=O)[O-])C3SC2)cc1 (stereo not drawn),83.3*
O=S(=O)(c1ccc(Nc2nc3ccccc3n3nnnc23)cc1)N1CCOCC1,106.3
O=C(O)c1cccc(N2C(=O)CCC2=O)c1,100.6
CCC1(C)OC(c2ccc(Br)cc2)=Nc2ccccc21 (stereo not drawn),99.3
CC(NC(=O)CCn1c(=S)oc2ccccc21)c1ccccc1 (stereo not drawn),97.3
CCOC(=O)c1cc(-c2ccccc2)n(-c2cccc(C(=O)N3CCCC3)c2)c1C,78.2
Cc1nc2ccccc2c2oc(C(=O)NC3CCCC3)cc12,96.3
O=C(NCCCN1CCCC1=O)c1ccc(Cn2c(SCc3ccccc3)nc3ccncc32)cc1,109.9
Nc1ccc(-c2ccc(N)cc2)cc1,72.4*
N#Cc1c(N)n(CCc2ccccc2)c2nc3ccccc3nc12,94.1
SMILES,Vaccinia pol inh
O=c1cc(-c2ccccc2)oc2ccc(Cl)cc12,102.5
CCOc1ccccc1C(=O)NC1CCCCCC1,99.4
O=C(Nc1ccccc1)N1CCN(c2ccc(C(F)(F)F)cn2)CC1,96.9
COc1ccc2c(C)cc3nncn3c2c1,77.7*
COc1ccccc1C(=O)COC(=O)CCC1CCCC1,102.8
CC(C)c1ccc2c(c1)CCC1C(C)(CNC(=O)/C=C/C(=O)O)CCCC21C (stereo not drawn),81.3*
CCCCC(CC)CN=C(N)NC(N)=NCCCCCCN=C(N)NC(N)=NCC(CC)CCCC (stereo not drawn),27.1*
Nc1cc(C(F)(F)F)ccc1-n1cncn1,88.0
Clc1ccc(Cn2nnc(N3CCCC3)n2)cc1,104.6
CCC(=O)Nc1nonc1-c1nc2ccccc2n1C,99.8
Cc1cc2c(cc1S(=O)(=O)CCC(=O)NCc1ccco1)OCC(=O)N2,97.4
Cc1ccc2oc(-c3ccccc3)cc(=NCCO)c2c1,48.6*
C=CCSc1[nH]c(=O)c(C(=O)OCC)cc1C(N)=O,89.7
O=C(CC1CC2CCC1C2)NCc1ccc(F)cc1 (stereo not drawn),88.9
COc1cc2nc(N=C(N)N)[nH]c(=O)c2cc1OC,99.7
O=C(COc1ccccc1)OCC(=O)c1cccc(C(F)(F)F)c1,101.0
CC(=O)/C(C#N)=C(\N=C\N(C)C)SCc1c(Cl)cccc1Cl,102.2
CCc1ccc(/C=C2\Sc3ccccc3N(CC(=O)O)C2=O)cc1,66.5*
Cc1cc(-c2ccccc2)o[n+]1C,100.0
CNN1C(=O)c2cccc3cccc(c23)C1=O,63.6*
CC1CC(C)CN(CC(O)Cn2c3ccccc3c3ccccc32)C1 (stereo not drawn),91.6
COc1ccc(-c2ccc(OC)cc2C(=O)NN)cc1,100.7
N#Cc1ccc(CSc2nc(-c3cccs3)c3c(c2C(=O)O)CCCC3)cc1,99.6
CN(C)N1C(=O)c2cccc3cccc(c23)C1=O,88.5
Cc1cc(Nc2ccccc2)nc(Nc2ccccc2)n1,100.0
SMILES,Vaccinia pol inh
Nc1ccc(-c2cnc(-c3ccc(N)cc3)nc2)cc1,99.6
Cc1ccc2oc(-c3ccc(Cl)cc3)cc(=O)c2c1,108.1
CCOC(=O)CCc1n[nH]c(=O)[nH]c1=O,101.5
Oc1c(Cl)cc(Cl)cc1C1c2cccn2CC2CCCCN21 (stereo not drawn),116.5
NC(=O)c1c(NC(=O)COc2ccc(Cl)cc2)sc2c1CCN(Cc1ccccc1)C2,98.8
CCC(C)(C)c1cnc(NC(C)=O)s1,99.1
c1ccc(Nc2csc(N=C3CCCCC3)n2)cc1,99.7
CCOC(=O)c1cc(-c2ccccc2)n(-c2ccc(C(=O)O)cc2)c1C,60.6*
CC(C)(C)CC(C)(C)NC(=O)C1CCCCC1,102.2
CCCNC(=O)c1ccc2c(c1)NC(=O)/C(=C/c1ccccc1)S2,95.2
CN1C=C/C(=C\c2cc[n+](C)c3ccccc23)c2ccccc21,83.8*
O=c1nc(N2CCOCC2)nc(Nc2ccc3ccccc3c2)[nH]1,101.7
COc1ccc(CN2C(=O)C(F)(F)C2c2ccco2)cc1 (stereo not drawn),97.0
CCOC(=O)CCc1c(CC(=O)OCC)c[nH]c1/C=N/O,31.1*
CCOC(=O)CSc1nc(C2CC2)cc(-c2ccccc2)c1C#N,99.0
COC(=O)[C@@H](N)CCCN=C(N)N[N+](=O)[O-],99.7
Cc1nc(-c2coc3cc(O)ccc3c2=O)cs1,103.8
CC1(C)Cc2ccccc2/C(=C/C(=O)Nc2ccccc2)N1,86.2*
Nc1sc2c(c1C(=O)c1ccccc1)CCCC2,100.8
COC(=O)c1ccccc1NC(=O)c1ccc2nc(N3CCCCC3)sc2c1,86.6
O=C(O)c1ccccc1NCc1ccccc1Cl,63.8
C=C1c2cccc(O)c2C(O)=C2C(=O)[C@]3(O)C(O)=C(C(N)=O)C(=O)[C@@H](N(C)C)[C@@H]3[C@@H](O)[C@H]12,55.2*
COc1ccc(C=Nc2ccccc2)cc1,101.1
COc1ccc(C(=O)N2CCc3cc(OC)c(OC)cc3C2C)cc1 (stereo not drawn),90.6
Cc1ccc2nc(NC(=O)c3ccccc3C(=O)O)sc2c1,90.6
SMILES,Vaccinia pol inh
Cc1ccc2c(c1)N(C(=O)N1CCC(C(=O)O)CC1)CC(C)O2 (stereo not drawn),93.6
Cc1cccc(NC(=O)CSC2=NS(=O)(=O)c3ccccc32)c1C,101.1
CCCC1CCC(c2ccc(C(N)=O)cc2)CC1 (stereo not drawn),99.4
CSc1ncc(Cl)c(C(=O)Nc2nnc(SCc3ccc(F)cc3)s2)n1,68.1*
Cc1ccc(C)c(CSc2nncn3c2cc2occc23)c1,91.1
O/N=C/c1cccs1,124.1
Oc1ccc(N=c2cc(-c3ccccc3)oc3ccc(Cl)cc23)cc1,98.0
COc1ccc2nc(NC(=O)C(C)C)sc2c1,88.0
COc1cc2cc3c4c(cc(OC)c(OC)c4c2cc1OC)CCN3C,65.7*
COc1ccccc1-c1nn(CN(c2ccccc2)c2ccccc2)c(=S)o1,97.8

# Screening data as filed in PubChem BioAssay.
